Data published in PubChem BioAssay (EPA / NIEHS).
Inconclusive results are not listed. Calls of active or inactive are those of the source. How the source made its calls, unless noted: active means hit-call score of the fitted dose curve at least 0.9, where 1 is the maximum; inconclusive means response in the unintended direction; inactive means score below 0.9.

Columns and labels:
[1] = ATG_TAL_CIS: Attagene CIS-FACTORIAL HepG2 Assay for human TAL Basal Promoter (AID 2282966; active means hit-call score of the fitted dose curve at least 0.9, where 1 is the maximum; inactive means score below 0.9;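 further: background control endpoint measuring basal TAL promoter reporter mRNA not a specific factor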); conditions: HepG2 Attagene cis-factorial TAL promoter reporter; actives raise or lower the signal
Summary of the method: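 HepG2 cells transiently transfected with multiplexed cis-promoter reporter units, dosed 24 h. Reporter mRNA quantified by RT-PCR, 6-FAM labelling, HpaI digestion and capillary electrophoresis; TAL basal promoter serves as background control, fitted bidirectionally versus DMSO.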

[2] = ATG_TGFb_CIS: Attagene CIS-FACTORIAL HepG2 Assay for human Transforming Growth Factor (TGF) (AID 2282967; active means hit-call score of the fitted dose curve at least 0.9, where 1 is the maximum; inactive means score below 0.9); conditions: HepG2 Attagene CIS TGFb reporter, mRNA transcription; actives raise or lower the signal
Summary of the method: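 Transient MRTU transfection of HepG2 (FuGene 6). Dose 24 h. TriZol RNA, oligo(dT) RT, PCR, 6-FAM primer extension, HpaI cut, CE. Bidirectional fit, DMSO = baseline.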

[3] = target: X-box-binding protein 1 (Homo sapiens) (UniProt P17861); assay: ATG_Xbp1_CIS: Attagene CIS-FACTORIAL HepG2 Assay for human X-box Binding Protein 1 (XBP1) (AID 2282972; active means hit-call score of the fitted dose curve at least 0.9, where 1 is the maximum; inactive means score below 0.9); conditions: HepG2 XBP1 cis-element reporter, Attagene multiplex; actives raise or lower the signal
X-box-binding protein 1 (Homo sapiens), sequence (P17861 whole entry, looked up, the tested form may be a part): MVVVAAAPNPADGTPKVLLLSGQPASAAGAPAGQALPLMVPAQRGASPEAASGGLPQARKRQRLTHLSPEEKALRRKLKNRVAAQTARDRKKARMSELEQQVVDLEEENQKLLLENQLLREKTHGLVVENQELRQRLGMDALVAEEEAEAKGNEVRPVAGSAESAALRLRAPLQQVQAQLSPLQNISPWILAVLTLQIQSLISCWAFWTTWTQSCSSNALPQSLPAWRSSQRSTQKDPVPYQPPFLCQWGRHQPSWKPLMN
Summary of the method: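 Fluorescence-labelled cDNA fragments from reporter transcripts, separated by capillary electrophoresis, give the signal. Source: HepG2 cells transfected with promoter-driven reporter units, harvested 24 h post-dose. DMSO served as reference for bidirectional curve fitting.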

[4] = ATG_M_19_TRANS: Attagene TRANS-FACTORIAL HepG2 Assay for M19 Transcription Factor (Internal Marker) (AID 2282974); conditions: HepG2 Attagene TRANS-FACTORIAL M19 internal marker reporter
Summary of the method: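 HepG2 cells transiently transfected with multiple GAL4-UAS reporter transcription units were exposed to chemicals for 24 h. Reporter mRNA was read by RT-PCR, 6-FAM primer extension, HpaI digestion and capillary electrophoresis; gain of signal fitted relative to DMSO.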

[5] = target: Glucocorticoid receptor (Homo sapiens) (UniProt P04150); assay: ATG_GR_TRANS: Attagene TRANS-FACTORIAL HepG2 Assay for human Glucocorticoid Receptor (GR) (AID 2282978); conditions: HepG2 Attagene TRANS GR reporter, mRNA transcription;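 further: activators score as hits since higher reporter transcript over DMSO is fitted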
Glucocorticoid receptor (Homo sapiens), sequence (P04150 whole entry, looked up, the tested form may be a part): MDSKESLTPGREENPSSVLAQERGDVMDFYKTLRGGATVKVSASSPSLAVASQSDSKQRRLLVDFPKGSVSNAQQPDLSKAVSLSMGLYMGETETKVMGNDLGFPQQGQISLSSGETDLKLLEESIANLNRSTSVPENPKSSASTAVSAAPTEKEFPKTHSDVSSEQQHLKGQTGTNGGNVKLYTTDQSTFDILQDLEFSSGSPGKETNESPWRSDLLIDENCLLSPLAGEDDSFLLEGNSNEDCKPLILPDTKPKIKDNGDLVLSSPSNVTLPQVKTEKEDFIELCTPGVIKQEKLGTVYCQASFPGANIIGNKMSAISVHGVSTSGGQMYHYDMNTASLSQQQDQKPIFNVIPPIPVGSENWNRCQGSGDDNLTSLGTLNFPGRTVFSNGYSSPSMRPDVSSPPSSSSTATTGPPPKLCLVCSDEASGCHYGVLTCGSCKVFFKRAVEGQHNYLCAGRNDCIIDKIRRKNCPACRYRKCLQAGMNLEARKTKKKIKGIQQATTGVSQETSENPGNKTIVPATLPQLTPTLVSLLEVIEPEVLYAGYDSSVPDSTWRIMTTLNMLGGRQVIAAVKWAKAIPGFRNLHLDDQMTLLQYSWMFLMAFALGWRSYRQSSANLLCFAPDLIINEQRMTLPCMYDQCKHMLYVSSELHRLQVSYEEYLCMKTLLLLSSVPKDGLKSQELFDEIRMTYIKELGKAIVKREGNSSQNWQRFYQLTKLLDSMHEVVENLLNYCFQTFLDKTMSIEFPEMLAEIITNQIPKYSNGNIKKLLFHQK
Summary of the method: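 HepG2 cells transiently transfected with multiplexed reporter units in which chimeric NR-GAL4 proteins drive GAL4-UAS reporters; 24 h compound exposure. Reporter mRNA measured by RT-PCR, 6-FAM labelling, HpaI digestion and capillary electrophoresis; gain-of-signal fitted versus DMSO.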

[6] = target: Bile acid receptor (Homo sapiens) (UniProt Q96RI1); assay: ATG_FXR_TRANS: Attagene TRANS-FACTORIAL HepG2 Assay for Farnesoid X Receptor (FXR) (AID 2282979); conditions: HepG2 Attagene TRANS FXR-GAL4 reporter transcription;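 further: hits raise reporter mRNA above DMSO so AC50 marks FXR activation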
Bile acid receptor (Homo sapiens), sequence (Q96RI1 whole entry, looked up, the tested form may be a part): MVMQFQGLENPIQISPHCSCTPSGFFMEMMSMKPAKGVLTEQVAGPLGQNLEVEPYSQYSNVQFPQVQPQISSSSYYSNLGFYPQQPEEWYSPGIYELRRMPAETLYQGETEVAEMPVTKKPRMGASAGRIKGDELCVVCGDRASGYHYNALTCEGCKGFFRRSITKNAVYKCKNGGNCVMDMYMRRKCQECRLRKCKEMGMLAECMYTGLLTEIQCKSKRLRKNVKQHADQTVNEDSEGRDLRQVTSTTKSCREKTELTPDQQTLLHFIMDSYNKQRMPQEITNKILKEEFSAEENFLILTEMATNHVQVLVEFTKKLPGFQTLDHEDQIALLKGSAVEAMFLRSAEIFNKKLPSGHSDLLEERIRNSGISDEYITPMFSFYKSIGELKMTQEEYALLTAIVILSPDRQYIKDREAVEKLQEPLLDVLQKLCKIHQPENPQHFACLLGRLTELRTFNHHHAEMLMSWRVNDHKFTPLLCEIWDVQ
Summary of the method: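 HepG2 cells were transiently transfected with GAL4-UAS reporters driven by chimeric NR-Gal4 proteins and dosed for 24 h. Reporter mRNA was quantified by RT-PCR, fluorescent labelling, HpaI digestion and capillary electrophoresis, with gain of signal scored versus DMSO.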

[7] = target: Oxysterols receptor LXR-beta (Homo sapiens) (UniProt P55055); assay: ATG_LXRb_TRANS: Attagene TRANS-FACTORIAL HepG2 Assay for human Liver X Receptor beta (LXRb) (AID 2282981); conditions: HepG2 Attagene TRANS GAL4-LXRb reporter, mRNA
Oxysterols receptor LXR-beta (Homo sapiens), sequence (P55055 whole entry, looked up, the tested form may be a part): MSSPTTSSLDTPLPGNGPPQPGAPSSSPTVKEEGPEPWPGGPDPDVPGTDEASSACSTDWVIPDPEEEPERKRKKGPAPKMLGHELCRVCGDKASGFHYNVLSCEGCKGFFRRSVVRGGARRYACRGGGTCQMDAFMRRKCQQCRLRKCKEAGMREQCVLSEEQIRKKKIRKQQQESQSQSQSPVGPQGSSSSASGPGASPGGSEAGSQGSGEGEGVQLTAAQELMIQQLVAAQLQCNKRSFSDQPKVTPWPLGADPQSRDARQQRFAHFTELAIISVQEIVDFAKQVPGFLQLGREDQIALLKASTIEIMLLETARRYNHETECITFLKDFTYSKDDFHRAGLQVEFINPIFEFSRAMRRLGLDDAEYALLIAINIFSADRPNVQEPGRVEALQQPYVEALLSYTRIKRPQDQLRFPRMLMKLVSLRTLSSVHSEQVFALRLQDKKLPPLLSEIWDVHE
Summary of the method: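 Cells: HepG2, transiently transfected with GAL4-UAS reporter units plus LXRb-Gal4 fusion. Treatment: 24 h. Detection: reporter mRNA by RT-PCR, 6-FAM labelling, HpaI digestion, capillary electrophoresis.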

[8] = ATG_M_06_TRANS: Attagene TRANS-FACTORIAL HepG2 Assay for M06 Transcription Factor (Internal Marker) (AID 2282983); conditions: HepG2 Attagene TRANS M06 internal marker reporter;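 further: reporter transcript level by RT-PCR then capillary electrophoresis fluorescence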
Summary of the method: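 HepG2 cells transiently transfected with GAL4-UAS multiple reporter units, dosed 24 h. Reporter RNA reverse-transcribed, PCR-amplified, 6-FAM-labeled, HpaI-digested and quantified by capillary electrophoresis; this internal-marker signal fitted upward relative to DMSO.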

[9] = ATG_M_32_TRANS: Attagene TRANS-FACTORIAL HepG2 Assay for M32 Transcription Factor (Internal Marker) (AID 2282984); conditions: HepG2 Attagene TRANS M32 internal marker reporter
Summary of the method: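 Using transiently transfected HepG2 cells exposed to test chemicals for 24 h, reporter transcripts are converted to labelled cDNA fragments and quantified by capillary electrophoresis. DMSO defines the activity baseline.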

[10] = target: Transcriptional activator Myb (Homo sapiens) (UniProt P10242); assay: ATG_Myb_CIS: Attagene CIS-FACTORIAL HepG2 Assay for human Myeloblastosis (Myb) Proto-Oncogene Transcription Factor (AID 2282986; active means hit-call score of the fitted dose curve at least 0.9, where 1 is the maximum; inactive means score below 0.9); conditions: HepG2 Attagene CIS-FACTORIAL Myb reporter transcription; actives raise or lower the signal
Summary of the method: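 HepG2 cells were transiently transfected with cis-regulated multiple reporter transcription units reflecting endogenous Myb activity, then exposed to compound for 24 hours. Reporter mRNA was measured by RT-PCR with capillary electrophoresis; bidirectional fitting versus DMSO baseline.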

[11] = target: Nuclear respiratory factor 1 (Homo sapiens) (UniProt Q16656); assay: ATG_NRF1_CIS: Attagene CIS-FACTORIAL HepG2 Assay for human Nuclear Respiratory Factor 1 (NRF1) Orphan Gene (AID 2282987; active means hit-call score of the fitted dose curve at least 0.9, where 1 is the maximum; inactive means score below 0.9); conditions: HepG2 NRF1 cis-element reporter, Attagene multiplex; actives raise or lower the signal
Nuclear respiratory factor 1 (Homo sapiens), sequence (Q16656 whole entry, looked up): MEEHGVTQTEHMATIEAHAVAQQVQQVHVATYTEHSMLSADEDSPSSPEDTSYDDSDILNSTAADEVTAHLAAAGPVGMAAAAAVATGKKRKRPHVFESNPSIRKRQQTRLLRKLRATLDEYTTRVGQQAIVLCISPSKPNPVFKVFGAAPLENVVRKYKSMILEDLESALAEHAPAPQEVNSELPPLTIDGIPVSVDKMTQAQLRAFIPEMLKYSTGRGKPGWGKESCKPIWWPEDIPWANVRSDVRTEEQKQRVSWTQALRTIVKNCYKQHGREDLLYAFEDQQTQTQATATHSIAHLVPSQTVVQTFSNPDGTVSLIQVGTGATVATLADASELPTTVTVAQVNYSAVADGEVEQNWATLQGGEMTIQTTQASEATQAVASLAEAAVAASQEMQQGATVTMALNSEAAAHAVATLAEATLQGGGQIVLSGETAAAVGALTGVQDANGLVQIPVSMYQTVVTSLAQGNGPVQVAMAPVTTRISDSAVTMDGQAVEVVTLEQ
Summary of the method: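 HepG2 cells transiently transfected with multiple reporter transcription units under cis-regulatory promoter control, so endogenous transcription-factor activity is read. After 24 h compound exposure, reporter mRNA quantified by RT-PCR, fluorescent labelling, HpaI digestion and capillary electrophoresis; bidirectional fitting versus DMSO.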

[12] = ATG_VDRE_CIS: Attagene CIS-FACTORIAL HepG2 Assay for human Vitamin D Receptor Element (VDRE) (AID 2282968; active means hit-call score of the fitted dose curve at least 0.9, where 1 is the maximum; inactive means score below 0.9); conditions: HepG2 VDRE cis-reporter transcription, actives raise or lower the signal
Summary of the method: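 In transiently transfected HepG2 liver cells, gain or loss of reporter mRNA after 24 h exposure is scored relative to DMSO, using fluorescence detection by capillary electrophoresis of RT-PCR products.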

[13] = target: Steroid hormone receptor ERR1 (Homo sapiens) (UniProt P11474); assay: ATG_ERRa_TRANS: Attagene TRANS-FACTORIAL HepG2 Assay for human Estrogen-Related Receptor alpha (ERRa) (AID 2282971); conditions: HepG2 Attagene TRANS reporter, ERRa transactivation
Steroid hormone receptor ERR1 (Homo sapiens), sequence (P11474 whole entry, looked up, the tested form may be a part): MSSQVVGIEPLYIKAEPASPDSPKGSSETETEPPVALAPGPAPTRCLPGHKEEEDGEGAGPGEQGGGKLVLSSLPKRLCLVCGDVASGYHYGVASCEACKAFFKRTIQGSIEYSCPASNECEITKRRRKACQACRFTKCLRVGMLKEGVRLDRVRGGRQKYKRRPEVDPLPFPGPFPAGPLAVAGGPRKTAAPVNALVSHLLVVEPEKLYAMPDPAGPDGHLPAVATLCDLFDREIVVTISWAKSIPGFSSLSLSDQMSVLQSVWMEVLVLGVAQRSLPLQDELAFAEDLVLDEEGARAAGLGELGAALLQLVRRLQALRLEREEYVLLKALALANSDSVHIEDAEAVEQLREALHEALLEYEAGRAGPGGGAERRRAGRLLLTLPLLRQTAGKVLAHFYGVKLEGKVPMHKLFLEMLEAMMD
Summary of the method: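 HepG2 cells transiently transfected with GAL4-UAS reporter units and chimeric NR-Gal4 constructs; after 24 hour compound incubation, reporter mRNA quantified by RT-PCR, fluorescent labelling and capillary electrophoresis, gain of signal versus DMSO.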

[14] = target: Nuclear receptor subfamily 4 group A member 2 (Homo sapiens) (UniProt P43354); assay: ATG_NURR1_TRANS: Attagene TRANS-FACTORIAL HepG2 Assay for human Nuclear Receptor Related Protein 1 (NURR1) (AID 2282985); conditions: HepG2 Attagene TRANS reporter, mRNA readout
Nuclear receptor subfamily 4 group A member 2 (Homo sapiens), sequence (P43354 whole entry, looked up): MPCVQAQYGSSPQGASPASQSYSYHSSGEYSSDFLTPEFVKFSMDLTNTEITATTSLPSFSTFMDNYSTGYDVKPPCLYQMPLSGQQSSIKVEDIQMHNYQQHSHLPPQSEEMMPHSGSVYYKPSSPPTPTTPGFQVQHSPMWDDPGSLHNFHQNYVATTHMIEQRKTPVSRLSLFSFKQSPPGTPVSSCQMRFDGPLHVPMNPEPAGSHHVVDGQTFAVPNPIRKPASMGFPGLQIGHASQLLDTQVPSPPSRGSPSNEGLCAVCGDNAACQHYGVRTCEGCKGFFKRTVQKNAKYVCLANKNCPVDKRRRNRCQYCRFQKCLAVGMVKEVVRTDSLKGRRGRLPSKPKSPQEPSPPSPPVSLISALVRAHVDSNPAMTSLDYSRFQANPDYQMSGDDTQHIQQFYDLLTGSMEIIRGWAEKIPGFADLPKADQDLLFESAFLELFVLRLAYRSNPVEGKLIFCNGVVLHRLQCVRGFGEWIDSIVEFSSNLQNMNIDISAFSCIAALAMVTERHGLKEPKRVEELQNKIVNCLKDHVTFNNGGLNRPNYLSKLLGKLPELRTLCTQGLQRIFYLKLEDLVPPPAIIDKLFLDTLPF
Summary of the method: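 Cells: HepG2, transiently transfected. Exposure: 24 h. Detection: fluorescence of labelled RT-PCR products separated by capillary electrophoresis; upward fit versus DMSO.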

[15] = target: Estrogen receptor (Homo sapiens) (UniProt P03372); assay: ATG_ERa_TRANS: Attagene TRANS-FACTORIAL HepG2 Assay for human Estrogen Receptor alpha (ERa) (AID 2282970); conditions: HepG2 Attagene TRANS ERa GAL4 reporter, mRNA
Summary of the method: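 HepG2 cells transiently transfected with multiplexed GAL4-UAS reporter units read out chimeric NR-Gal4 activity. After 24 h compound exposure, reporter mRNA was quantified by RT-PCR, 6-FAM labeling, HpaI digestion and capillary electrophoresis, relative to DMSO.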

[16] = ATG_GAL4_TRANS: Attagene TRANS-FACTORIAL HepG2 Assay for GAL4 (Internal Marker) (AID 2282976); conditions: HepG2 Attagene TRANS GAL4 internal marker reporter
Summary of the method: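 Background-control readout: GAL4-UAS reporter transcript in transiently transfected HepG2 cells after 24 h compound exposure. Measured by RT-PCR, 6-FAM primer extension, HpaI digest and capillary electrophoresis; gain-of-signal fit versus DMSO.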

[17] = target: Estrogen-related receptor gamma (Homo sapiens) (UniProt P62508); assay: ATG_ERRg_TRANS: Attagene TRANS-FACTORIAL HepG2 Assay for human Estrogen-Related Receptor gamma (ERRg) (AID 2282977); conditions: HepG2 Attagene TRANS reporter, ERRg transactivation;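 further: hits increase reporter signal over DMSO so potencies reflect activators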
Estrogen-related receptor gamma (Homo sapiens), sequence (P62508 whole entry, looked up, the tested form may be a part): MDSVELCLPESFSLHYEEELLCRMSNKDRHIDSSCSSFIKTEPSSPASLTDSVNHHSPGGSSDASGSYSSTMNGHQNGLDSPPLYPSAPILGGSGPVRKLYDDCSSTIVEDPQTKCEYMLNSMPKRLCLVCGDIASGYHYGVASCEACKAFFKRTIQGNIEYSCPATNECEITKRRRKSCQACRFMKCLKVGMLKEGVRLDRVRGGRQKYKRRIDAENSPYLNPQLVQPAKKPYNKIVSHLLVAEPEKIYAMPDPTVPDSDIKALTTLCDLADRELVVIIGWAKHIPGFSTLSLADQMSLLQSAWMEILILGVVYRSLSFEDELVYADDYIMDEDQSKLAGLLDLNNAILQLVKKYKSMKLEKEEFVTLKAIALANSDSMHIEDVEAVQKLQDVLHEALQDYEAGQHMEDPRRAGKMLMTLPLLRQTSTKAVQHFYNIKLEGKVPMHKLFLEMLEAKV
Summary of the method: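 HepG2 cells transiently transfected with multiplexed GAL4-UAS reporter units and chimeric NR-Gal4 constructs were exposed to test chemicals for 24 h. Reporter mRNA was measured by RT-PCR, 6-FAM primer extension, HpaI digestion and capillary electrophoresis; gain-of-signal versus DMSO.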

[18] = target: Hepatocyte nuclear factor 4-alpha (Homo sapiens) (UniProt P41235); assay: ATG_HNF4a_TRANS: Attagene TRANS-FACTORIAL HepG2 Assay for human Hepatocyte Nuclear Factor 4 alpha (HNF4a) (AID 2282982); conditions: HepG2 HNF4a transactivation reporter, mRNA readout
Hepatocyte nuclear factor 4-alpha (Homo sapiens), sequence (P41235 whole entry, looked up): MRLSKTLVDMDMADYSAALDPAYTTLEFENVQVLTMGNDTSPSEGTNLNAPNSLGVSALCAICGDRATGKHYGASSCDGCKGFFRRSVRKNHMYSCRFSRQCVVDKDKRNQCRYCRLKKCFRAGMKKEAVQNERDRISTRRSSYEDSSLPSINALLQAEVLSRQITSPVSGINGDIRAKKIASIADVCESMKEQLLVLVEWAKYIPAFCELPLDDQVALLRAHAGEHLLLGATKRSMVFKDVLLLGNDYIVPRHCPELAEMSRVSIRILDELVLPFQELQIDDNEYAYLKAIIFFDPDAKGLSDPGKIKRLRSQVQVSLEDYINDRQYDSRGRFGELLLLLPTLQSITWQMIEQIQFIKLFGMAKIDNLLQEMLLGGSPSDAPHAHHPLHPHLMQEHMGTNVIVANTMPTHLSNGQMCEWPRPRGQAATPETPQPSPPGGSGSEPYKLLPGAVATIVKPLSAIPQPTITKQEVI
Summary of the method: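 Transfected HepG2 reporter cells are dosed for 24 h; reporter RNA is reverse-transcribed, amplified, fluorescently labelled and HpaI-digested before CE sizing. Positive-direction fit against DMSO.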

[19] = target: Oxysterols receptor LXR-alpha (Homo sapiens) (UniProt Q13133); assay: ATG_LXRa_TRANS: Attagene TRANS-FACTORIAL HepG2 Assay for human Liver X Receptor alpha (LXRa) (AID 2282980); conditions: HepG2 Attagene TRANS reporter, LXRa transactivation
Oxysterols receptor LXR-alpha (Homo sapiens), sequence (Q13133 whole entry, looked up, the tested form may be a part): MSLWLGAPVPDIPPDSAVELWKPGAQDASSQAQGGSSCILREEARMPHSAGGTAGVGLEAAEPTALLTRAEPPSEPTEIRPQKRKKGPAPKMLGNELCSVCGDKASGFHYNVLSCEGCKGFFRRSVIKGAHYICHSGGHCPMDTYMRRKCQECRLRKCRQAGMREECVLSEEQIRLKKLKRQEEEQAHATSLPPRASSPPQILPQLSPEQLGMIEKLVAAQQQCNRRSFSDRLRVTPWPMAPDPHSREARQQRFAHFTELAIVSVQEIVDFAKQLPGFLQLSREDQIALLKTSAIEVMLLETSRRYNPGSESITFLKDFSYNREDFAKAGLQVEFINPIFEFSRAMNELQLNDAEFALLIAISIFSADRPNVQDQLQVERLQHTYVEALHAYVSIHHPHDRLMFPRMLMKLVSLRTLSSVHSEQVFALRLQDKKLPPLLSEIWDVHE
Summary of the method: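 HepG2 cells transiently transfected with GAL4-UAS reporter units for chimeric NR-Gal4 proteins, exposed to chemicals for 24 h. Reporter mRNA quantified by RT-PCR and capillary electrophoresis; gain of signal fitted relative to DMSO.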

Measured: outcome

CC1=NN(c2ccccc2)C(=O)C1
not listed: [12] | [13] | [14] | [15] | [16] | [17] | [18] | [19]
inactive: all other assays above

NC(C(F)(F)F)C(F)(F)F
inactive: [1] | [2] | [12] | [13] | [3] | [8] | [9] | [14] | [10] | [11]

CN(Cc1cnc2nc(N)nc(N)c2n1)c1ccc(C(=O)N[C@@H](CCC(=O)O)C(=O)O)cc1
inactive: [1] | [2] | [15] | [3] | [4] | [16] | [6] | [7] | [10] | [11]

O=S(=O)(O)c1ccccc1
not listed: [3] | [4] | [13] | [14] | [15] | [19]
inactive: all other assays above

CCCC=O
not listed: [3] | [6] | [9] | [15]
inactive: all other assays above

OCC(CO)(CBr)CBr
not listed: [4] | [8] | [12] | [13] | [15] | [16]
inactive: all other assays above

O=C1NS(=O)(=O)c2ccccc21
not listed: [5] | [6] | [8] | [12] | [13] | [15] | [17]
inactive: all other assays above

CC(=O)Nc1ccc(O)cc1
inactive: [1] | [2] | [3] | [8] | [9] | [10]

Cc1ccc(S(=O)(=O)O)cc1
not listed: [4] | [5] | [6] | [7] | [13] | [14] | [15] | [17]
inactive: all other assays above
